# Screening data (PubChem)
# DRD3 antagonist – antagonists of human D3 dopamine receptor; D3R cells, DiscoveRx beta-arrestin luminescence, antagonist mode; stronger effect = lower value; max response, negative = inhibition, %; hit rate 2.5% among 360,000; AID 652054; in the data active = max response below about -50%; inconclusive = no clear call, values can overlap the other calls; note: % is set by controls: 0 for no effect and ±100 for the full control effect
# Target sequence (P35462 whole entry, looked up): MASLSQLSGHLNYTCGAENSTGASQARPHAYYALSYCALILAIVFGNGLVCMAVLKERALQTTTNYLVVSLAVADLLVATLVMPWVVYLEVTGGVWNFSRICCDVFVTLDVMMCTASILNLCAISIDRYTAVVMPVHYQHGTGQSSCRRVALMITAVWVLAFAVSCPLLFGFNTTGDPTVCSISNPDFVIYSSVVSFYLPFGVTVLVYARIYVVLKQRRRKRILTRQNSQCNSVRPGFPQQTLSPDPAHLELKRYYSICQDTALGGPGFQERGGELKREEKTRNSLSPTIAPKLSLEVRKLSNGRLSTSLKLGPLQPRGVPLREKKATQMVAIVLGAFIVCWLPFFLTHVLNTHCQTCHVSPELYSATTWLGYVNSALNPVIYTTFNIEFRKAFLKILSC
#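 Cells expressing the human receptor were seeded at 1500 cells/well, incubated overnight at 37 degrees C in 5% CO2, then exposed to library compounds with dopamine controls for 90 minutes at 37 degrees C before luminescent detection.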
# DRD3 agonist – agonists of human D3 dopamine receptor | hit rate 0.58% among 410,000 | P35462 | max activation, % | AID 652048 | D3R DiscoveRx beta-arrestin cells, luminescence, 90 min; in the data active = max activation above about 30%; note: 0% is about no effect
#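 Agonist mode: compounds and dopamine controls were applied to plated cells for 90 min at 37 degrees C after an overnight attachment at 1500 cells/well. Luminescent read-out followed 30 - 60 minutes at room temperature with DiscoveRx detection reagent.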
# a7 integrin act – activates integrin-mediated alleviation for muscular dystrophy; alpha7betagal myoblasts, beta-gal FDG fluorescence, 48 h; Potency, µM (highest dose often 38.3 µM), for the others: at the highest dose activation, actives largely listed as activators; hit rate 0.064% among 350,000; AID 624291; active = well fitted activation curve with a large enough effect; inconclusive = small, poorly fitted or top-dose-only effect; inactive = no such curve, though single readings can be large or run the other way;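 note: potency is the fitted concentration of half-maximal effect; 100% = response of the positive control SU9516; nearly all actives have a fitted effect of over 60% in size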
#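 alpha7betagal+/- myoblasts (passage 13, 250/well) treated 48 h at 37C with compounds at 1:260 dilution of DMSO stock. Lysed, then beta-galactosidase activity read as FDG fluorescence (ex 480/em 540) after 30 min, with pre-read for autofluorescence.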
# * = called active by the depositor; ? = inconclusive; nt = no result shown; ! = not active in a repeat; [ ] = dose if it differs, or a comment. An excerpt weighted towards active compounds, which were near 2.9% of everything screened.
SMILES,DRD3 antagonist,DRD3 agonist,a7 integrin act
O=C(COC(=O)c1ccccc1SCC(=O)NC1CCS(=O)(=O)C1)NC1CCS(=O)(=O)C1 (stereo not given),0,5,-13%
C#CCN(C#N)c1nc(NCC)nc(NC(C)C)n1,-6,-4,-14%
Cc1sc2nc(CSc3ccccc3)nc(N3CCN(C)CC3)c2c1C,-93*,-3,-23%
CCOCCCNC(=O)CN1CCN(c2ccc(F)cc2)CC1,-11,0,-16%
CCN(CC(=O)Nc1ccccc1OC)C(=O)CCc1ccccc1,4,3,0%
Cc1ccc(NCc2nc3ccccc3n2C)cc1,-27,-5,12%
CN(C)c1cc[n+](CC(=O)Nc2ccc(Cl)cc2)cc1,-20,-17,-31%
c1ccc(-c2ccccc2OCCN2CCCC2)cc1,-63*,-23,-17%
Cc1nc(NCCc2ccc(F)cc2)c2nnn(Cc3ccccc3)c2n1,0,5,-2%
COc1cccc(/C=N/n2c(COc3ccccc3)n[nH]c2=S)c1OC,-6,0,-27%
Cc1nc2scc(-c3ccc(C(C)(C)C)cc3)c2c(=O)n1N,55,31*,9%
CCOC(=O)c1c(C)[nH]c(C)c1S(=O)(=O)N(C)CC(=O)Nc1ccc(C)cn1,2,7,?
O=C(CN1CCN(Cc2ccccc2)CC1)Nc1cccc(C(F)(F)F)c1,-14,-27,-2%
COc1ccc(/C=C/c2ccccc2)cc1[C@H]1[C@H]2C=CC[C@@H](C)[C@@H]2C(=O)N1Cc1ccccc1,-53*,-22,-2%
CCCCCCN1CCN(C2CN(Cc3ccccc3)S(=O)(=O)C2)CC1 (stereo not given),-94*,-15,nt
COc1ccc(C(=O)NC(C)Cc2cnccn2)cc1OC1CCN(C(C)C)CC1 (stereo not given),1,2,-16%
CC1CCN(c2nc(-c3cccnc3)nc3scc(-c4ccccc4)c23)CC1,50,1,-1%
O=C(CNc1ccc(Cl)cc1)NNC(=S)NCc1ccccc1,-17,-10,44%
CN(C)CC(=O)N[C@@H]1CC[C@@H](CC(=O)NCCN2CCCCC2)O[C@@H]1CO,2,1,nt
O=C(O)c1cccc(NC(=S)NC(NC(=O)c2cccc([N+](=O)[O-])c2)C(Cl)(Cl)Cl)c1 (stereo not given),3,6,-17%
COC(=O)C1=C(C)NC2=C(C(=O)CC(C)(C)C2)C1c1cn(Cc2ccc(Br)cc2)nc1-c1ccccc1 (stereo not given),-7,-5,14%
CCN1CCN(C(C(=O)NC2CCCCC2)c2ccc(Cl)cc2)CC1 (stereo not given),-60*,-9,20%
CC1CCN(CCC(=O)Nc2ccc(Br)cc2)CC1,-76*,-36,-48%
CCCOc1ccccc1-n1sc2c(c1=S)-c1cc(OC)cc3c1N(C(=O)C3=O)C2(C)C,-57*,-12,-17%
COc1ccc(Br)cc1[C@H]1[C@@H]2C=CCC[C@@]2(C)C(=O)N1Cc1ccccc1,-55*,-36,-8%
SMILES,DRD3 antagonist,DRD3 agonist,a7 integrin act
FC(F)(F)C(F)(F)C(F)(F)C(F)(F)C(F)(F)C(F)(F)C(F)(F)C(F)(F)Br,nt,4,nt
CCC1CCCCN1CCn1c(=S)[nH]c2cc(OC)c(OC)cc2c1=O (stereo not given),-16,-3,12%[7.66 µM]
CC(C)(C)n1nnnc1C(c1ccccc1)N1CCCN(Cc2ccc(F)cc2)CC1 (stereo not given),-105*,-13,nt
CCOc1ccc(NC(=O)c2ccc(F)cc2F)cc1,-65*,-1,-1%
Cc1ccccc1C(=O)/C(C#N)=N/Nc1c(C)n(C)n(-c2ccccc2)c1=O,?,-15,-8%
CN(C)S(=O)(=O)c1ccc(C(=O)NNC(=O)c2ccccc2-n2cccc2)cc1,-8,-1,24%
CC1CCCC(NC(=O)CSc2ccc(F)cc2)C1C (stereo not given),-7,0,0%
Cc1ccc(C)c(N2CCN(C(=O)C3CCCN(c4ncnc5c4nc4n5CCCCC4)C3)CC2)c1 (stereo not given),59,31*,14%
CC1(C(=O)NS(=O)(=O)c2ccc3c(c2)CCO3)CCN1C(=O)CCc1ccc(Cl)cc1Cl (stereo not given),?,-17,nt
CCC(C)NCCCOc1ccc(C)cc1OC (stereo not given),?,-8,-4%
C=CCc1c(C)nc(-c2ccccc2)nc1N/N=C/c1ccccc1,7,-5,11µM*
COc1cccc2c1[C@@H]1CN(CCCCn3c(=O)[nH]c4c(sc5ncc(-c6ccccc6)nc54)c3=O)C[C@@H]1CO2,-99*,-16,nt
c1cnc(N2CCN(Cc3ccc4c(c3)OCO4)CC2)nc1,?,56*!,nt
CCOc1cc(C(=S)N2CCN(C)CC2)ccc1OCC(=O)N1CCOCC1,11,-1,-21%
CCCCCCC[C@@H](C/C=C/CCC(=O)O)OC,31,9,-6%
O=C1C2CCCCN2C(=O)N1CCN1CCN(c2ccc(F)cc2)CC1 (stereo not given),15,-14,-1%
COc1cccc(NC(=O)NNC(=O)CCc2ccc(O)c(O)c2)c1,-19,67*,23%
CCOC(=O)C1CCCN(CC(=O)Nc2c(C(=O)OC)[nH]c3ccccc23)C1 (stereo not given),-14,-7,-8%
CCN(Cc1ccc2c(c1)OCO2)C(=O)CSc1ncnc2sccc12,1,19,14%
COc1ccc(S(=O)(=O)NC(C)C(=O)NC2CC2)cc1C (stereo not given),-6,-4,19%
COC(=O)c1ccc(NC(=O)C[n+]2ccccc2C)cc1,-59*,-5,19%
COc1ccccc1N(C)S(=O)(=O)c1ccc(Cl)c(C(=O)NCc2cccnc2)c1,-2,14,-2%
Cc1ccc(S(=O)(=O)Nc2ccc3c(c2)nc(CN2CCCC2)n3C)cc1,?,-15,9%
COc1ccc(N2CCN(C3CCCN(Cc4cccc(C)c4)C3)CC2)cc1 (stereo not given),-24,-19,-36%
Cc1ccc2oc3c(c(=O)c2c1)C(c1cccc(Br)c1)N(Cc1ccco1)C3=O (stereo not given),-56*,4,25%
SMILES,DRD3 antagonist,DRD3 agonist,a7 integrin act
CCOC(=O)C1=C(C)N(Cc2ccccc2)C(=O)NC1c1ccccc1OS(=O)(=O)c1ccccc1[N+](=O)[O-] (stereo not given),0,46*,-12%
Cc1ccn2cc(CCNS(=O)(=O)c3ccc4c(c3)CCCC4)nc2c1,6,0,10%
CON/C=N/C(=S)Nc1ncc(C(F)(F)F)cc1Cl,-27,-9,28%
NC(=O)c1ccc(NC(=O)CNc2cc(S(=O)(=O)N3CCOCC3)ccc2N2CCCC2)cc1,18,-1,9%
CCOc1ccc(OCCNC(=O)c2cc(C3CC3)nc3c2cnn3C(C)C)cc1,-6,-15,18%
COc1cccc(/C=N/NC(=O)C[n+]2ccccc2)c1OC,?,-9,15%
O=C1/C(=C/c2ccccc2)SC(=S)N1CCCC(=O)N1CCCCC1CCO (stereo not given),-5,1,-48%
CCCCn1nnnc1C(c1ccnc2ccccc12)N1CCN(C/C=C/c2ccccc2)CC1 (stereo not given),-24,-18,nt
CNCCCNC(=O)c1ccc(/C=N/O)nc1,1,-3,-13%
Cc1cc(C(=O)NCc2ccccc2)c2c(C)nn(-c3cccc(F)c3)c2n1,nt,10,nt
O=C(NNS(=O)(=O)c1ccccc1C(F)(F)F)c1cccc(S(=O)(=O)Nc2ccccc2Cl)c1,9,3,-15%
